# Test results taken from the supplement of paper PMC6992640.
# System: WHIM30 (cells of a triple-negative basal-like breast cancer xenograft)
# Test: cell viability of combination (% of vehicle); higher = less cytotoxic
# Conditions: 1 µM; 72 h; partner dose: 10 nM
# Procedure: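 PDX cells were treated for 72 h with each drug at 1 µM plus carfilzomib (10 nM; 100 nM for WHIM2). Luciferase viability is expressed as percent of vehicle.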
row,Structure (SMILES),cell viability of combination
1,CC1(C)Cc2c(-c3ccccc3)c(-c3ccc(Cl)cc3)c(CC(=O)O)n2C1 [Licofelone] + CC(C)C[C@H](NC(=O)[C@H](CCc1ccccc1)NC(=O)CN1CCOCC1)C(=O)N[C@@H](Cc1ccccc1)C(=O)N[C@@H](CC(C)C)C(=O)[C@@]1(C)CO1 [Carfilzomib],18.6
2,CCOC(=O)C1=C(COCCN)NC(C)=C(C(=O)OC)C1c1ccccc1Cl (stereo not given) [Amlodipine] + CC(C)C[C@H](NC(=O)[C@H](CCc1ccccc1)NC(=O)CN1CCOCC1)C(=O)N[C@@H](Cc1ccccc1)C(=O)N[C@@H](CC(C)C)C(=O)[C@@]1(C)CO1 [Carfilzomib],15.8
3,CCC(NC(=O)C(C)NC)C(=O)N1CC(O)CC1Cc1c(-c2[nH]c3cc(F)ccc3c2CC2CC(O)CN2C(=O)C(CC)NC(=O)C(C)NC)[nH]c2cc(F)ccc12 (stereo not given) + CC(C)C[C@H](NC(=O)[C@H](CCc1ccccc1)NC(=O)CN1CCOCC1)C(=O)N[C@@H](Cc1ccccc1)C(=O)N[C@@H](CC(C)C)C(=O)[C@@]1(C)CO1 [Carfilzomib],11.4
4,CC(C)c1nc(N(C)S(C)(=O)=O)nc(-c2ccc(F)cc2)c1C=CC(O)CC(O)CC(=O)[O-].CC(C)c1nc(N(C)S(C)(=O)=O)nc(-c2ccc(F)cc2)c1C=CC(O)CC(O)CC(=O)[O-].[Ca+2] (stereo not given) [Rosuvastatin Calcium] + CC(C)C[C@H](NC(=O)[C@H](CCc1ccccc1)NC(=O)CN1CCOCC1)C(=O)N[C@@H](Cc1ccccc1)C(=O)N[C@@H](CC(C)C)C(=O)[C@@]1(C)CO1 [Carfilzomib],19.6
5,CS(=O)(=O)CCNCc1ccc(-c2ccc3ncnc(Nc4ccc(OCc5cccc(F)c5)c(Cl)c4)c3c2)o1.Cc1ccc(S(=O)(=O)O)cc1.Cc1ccc(S(=O)(=O)O)cc1 [Lapatinib Ditosylate] + CC(C)C[C@H](NC(=O)[C@H](CCc1ccccc1)NC(=O)CN1CCOCC1)C(=O)N[C@@H](Cc1ccccc1)C(=O)N[C@@H](CC(C)C)C(=O)[C@@]1(C)CO1 [Carfilzomib],23.7
6,CNCCCC12CCC(c3ccccc31)c1ccccc12.Cl [Maprotiline HCl] + CC(C)C[C@H](NC(=O)[C@H](CCc1ccccc1)NC(=O)CN1CCOCC1)C(=O)N[C@@H](Cc1ccccc1)C(=O)N[C@@H](CC(C)C)C(=O)[C@@]1(C)CO1 [Carfilzomib],16
7,Clc1ccc(C(Cn2ccnc2)OCc2ccc(Sc3ccccc3)cc2)c(Cl)c1.O=[N+]([O-])O (stereo not given) [Fenticonazole Nitrate] + CC(C)C[C@H](NC(=O)[C@H](CCc1ccccc1)NC(=O)CN1CCOCC1)C(=O)N[C@@H](Cc1ccccc1)C(=O)N[C@@H](CC(C)C)C(=O)[C@@]1(C)CO1 [Carfilzomib],21.1
8,COC(=O)C1=C(C)NC(C)=C(C(=O)OCCN(C)Cc2ccccc2)C1c1cccc([N+](=O)[O-])c1.Cl (stereo not given) [Nicardipine HCl] + CC(C)C[C@H](NC(=O)[C@H](CCc1ccccc1)NC(=O)CN1CCOCC1)C(=O)N[C@@H](Cc1ccccc1)C(=O)N[C@@H](CC(C)C)C(=O)[C@@]1(C)CO1 [Carfilzomib],13.8
9,CCOc1nc2cccc(C(=O)OC(C)OC(=O)OC3CCCCC3)c2n1Cc1ccc(-c2ccccc2-c2nn[nH]n2)cc1 (stereo not given) [Candesartan Cilexetil] + CC(C)C[C@H](NC(=O)[C@H](CCc1ccccc1)NC(=O)CN1CCOCC1)C(=O)N[C@@H](Cc1ccccc1)C(=O)N[C@@H](CC(C)C)C(=O)[C@@]1(C)CO1 [Carfilzomib],18.9
10,CC(=O)c1cc2c(o1)C(=O)c1ccccc1C2=O [Napabucasin] + CC(C)C[C@H](NC(=O)[C@H](CCc1ccccc1)NC(=O)CN1CCOCC1)C(=O)N[C@@H](Cc1ccccc1)C(=O)N[C@@H](CC(C)C)C(=O)[C@@]1(C)CO1 [Carfilzomib],5.17
11,COc1cc2nccc(Oc3ccc(NC(=O)Nc4cc(C)on4)c(Cl)c3)c2cc1OC [Tivozanib (AV-951)] + CC(C)C[C@H](NC(=O)[C@H](CCc1ccccc1)NC(=O)CN1CCOCC1)C(=O)N[C@@H](Cc1ccccc1)C(=O)N[C@@H](CC(C)C)C(=O)[C@@]1(C)CO1 [Carfilzomib],18.1
12,C#Cc1cccc(Nc2ncnc3cc(OCCOC)c(OCCOC)cc23)c1.Cl [Erlotinib Hydrochloride] + CC(C)C[C@H](NC(=O)[C@H](CCc1ccccc1)NC(=O)CN1CCOCC1)C(=O)N[C@@H](Cc1ccccc1)C(=O)N[C@@H](CC(C)C)C(=O)[C@@]1(C)CO1 [Carfilzomib],26.3
13,Cc1ccc(C(=O)N(CCCN)C(c2nc3cc(Cl)ccc3c(=O)n2Cc2ccccc2)C(C)C)cc1 (stereo not given) + CC(C)C[C@H](NC(=O)[C@H](CCc1ccccc1)NC(=O)CN1CCOCC1)C(=O)N[C@@H](Cc1ccccc1)C(=O)N[C@@H](CC(C)C)C(=O)[C@@]1(C)CO1 [Carfilzomib],19.6
14,O=C(NN=Cc1ccc([N+](=O)[O-])o1)c1ccc(O)cc1 [Nifuroxazide] + CC(C)C[C@H](NC(=O)[C@H](CCc1ccccc1)NC(=O)CN1CCOCC1)C(=O)N[C@@H](Cc1ccccc1)C(=O)N[C@@H](CC(C)C)C(=O)[C@@]1(C)CO1 [Carfilzomib],12.5
15,C=CC(=O)Nc1cc(Nc2nccc(-c3cn(C)c4ccccc34)n2)c(OC)cc1N(C)CCN(C)C + CC(C)C[C@H](NC(=O)[C@H](CCc1ccccc1)NC(=O)CN1CCOCC1)C(=O)N[C@@H](Cc1ccccc1)C(=O)N[C@@H](CC(C)C)C(=O)[C@@]1(C)CO1 [Carfilzomib],17.5
16,Cc1nc(Nc2ncc(C(=O)Nc3c(C)cccc3Cl)s2)cc(N2CCN(CCO)CC2)n1 + CC(C)C[C@H](NC(=O)[C@H](CCc1ccccc1)NC(=O)CN1CCOCC1)C(=O)N[C@@H](Cc1ccccc1)C(=O)N[C@@H](CC(C)C)C(=O)[C@@]1(C)CO1 [Carfilzomib],26.6
17,Cl.OC(CNCC(O)C1CCc2cc(F)ccc2O1)C1CCc2cc(F)ccc2O1 (stereo not given) [Nebivolol] + CC(C)C[C@H](NC(=O)[C@H](CCc1ccccc1)NC(=O)CN1CCOCC1)C(=O)N[C@@H](Cc1ccccc1)C(=O)N[C@@H](CC(C)C)C(=O)[C@@]1(C)CO1 [Carfilzomib],21.2
18,CC1CC(=O)NN=C1c1ccc(NN=C(C#N)C#N)cc1 (stereo not given) [Levosimendan] + CC(C)C[C@H](NC(=O)[C@H](CCc1ccccc1)NC(=O)CN1CCOCC1)C(=O)N[C@@H](Cc1ccccc1)C(=O)N[C@@H](CC(C)C)C(=O)[C@@]1(C)CO1 [Carfilzomib],21.5
19,COc1cc2nccc(Oc3ccc(NC(=O)C4(C(=O)Nc5ccc(F)cc5)CC4)cc3)c2cc1OC.O=C(O)CC(O)C(=O)O [Cabozantinib malate (XL184)] + CC(C)C[C@H](NC(=O)[C@H](CCc1ccccc1)NC(=O)CN1CCOCC1)C(=O)N[C@@H](Cc1ccccc1)C(=O)N[C@@H](CC(C)C)C(=O)[C@@]1(C)CO1 [Carfilzomib],16.1
20,COC(=O)NC(C(=O)NC(Cc1ccccc1)C(O)CN(Cc1ccc(-c2ccccn2)cc1)NC(=O)C(NC(=O)OC)C(C)(C)C)C(C)(C)C (stereo not given) [Atazanavir] + CC(C)C[C@H](NC(=O)[C@H](CCc1ccccc1)NC(=O)CN1CCOCC1)C(=O)N[C@@H](Cc1ccccc1)C(=O)N[C@@H](CC(C)C)C(=O)[C@@]1(C)CO1 [Carfilzomib],24.5
